In the supplement of paper PMC10338343:
± gives the standard deviation.

test system: MILI (PIWIL2) piRISC loaded with piRNA #1 (26 nt); assay: pre-steady-state target cleavage rate (min^-1); guide: piRNA #1 5'p-UGAGGUAGUAGGUUGUAUAGUAUCCA; MIWI and MILI are mouse PIWI proteins and EfPiwi is from a freshwater sponge; tags in brackets are library labels; higher = faster piRNA-guided slicing of the target; details: auxiliary factor: 500 nM mouse GTSF1
Method in brief: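 Sequencing of uncleaved targets, normalised to depth and to weakly complementary targets, was the readout of this Cleave-'n-Seq assay. A transcribed, DNA-blocked target RNA library (0.1 nM) was mixed with 1 nM active affinity-purified piRISC carrying one synthetic guide, with or without 500 nM GTSF1 partner protein, in HEPES–potassium acetate buffer at 33 °C for 0–8 or 0–960 min. Three trials were pooled, k3 was capped at 0.0001 min^-1, and a burst-and-steady-state fit gave the pre-steady-state cleavage rate.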

**Q.** How did the “pre-steady-state target cleavage rate” value turn out when GGAGACCUAUGAUAUGAACCACUACCUCA was run?
**A.** The value was < 0.0001.

**Q.** With GGAGACCUUACUAUACAACCUACAUGCUCA as the sequence, how does the “pre-steady-state target cleavage rate” value read?
**A.** Its value is 0.0591 ± 0.012.

**Q.** GGAGACCUAUCUAUACAUCGUACUACCUCA was tested. Which “pre-steady-state target cleavage rate” value did it give?
**A.** The value was 0.014 ± 0.0026.

**Q.** How did the “pre-steady-state target cleavage rate” value turn out when GGAGAGGAUCCUAUACAACCUACUACCUCA was run?
**A.** Its value is 0.164 ± 0.025.

**Q.** With GGAGAGGAUACUAUACAUCCUACUACCUCA as the sequence, how does the “pre-steady-state target cleavage rate” value read?
**A.** The value was 0.28 ± 0.023.

**Q.** How did the “pre-steady-state target cleavage rate” value turn out when GGAGACCUAUGUAUAGUUCCUACUACCUCA was run?
**A.** Its value is 0.00602 ± 0.0021.

**Q.** How did the “pre-steady-state target cleavage rate” value turn out when GGAGACCUAACUAUACAACCUACAAGCUCA was run?
**A.** The value was 0.0191 ± 0.011.

**Q.** GGAGACCUAUGUAUACUACCUACAACCUCA was tested. Which “pre-steady-state target cleavage rate” value did it give?
**A.** Its value is 0.0574 ± 0.0091.

**Q.** With GGAGUGGAUACUUUUCAACCUACUACCUCA as the sequence, how does the “pre-steady-state target cleavage rate” value read?
**A.** The value was 0.156 ± 0.0072.

**Q.** With GGAGACCUAUCUAUACAACCUACUAGCACA as the sequence, how does the “pre-steady-state target cleavage rate” value read?
**A.** The value was 0.0357 ± 0.012.

**Q.** Which “pre-steady-state target cleavage rate” value does the source give for GGAGACCUAUGAUUACAUCCUACUACCUCA here?
**A.** The value was 0.0102 ± 0.0027.

**Q.** With GGAGACCUAUGUAUACAACCUACUGCCUCA as the sequence, how does the “pre-steady-state target cleavage rate” value read?
**A.** Its value is 0.0511 ± 0.0081.

**Q.** GGAGACCUAUGUAUACAACCUAGAUCCUCA was tested. Which “pre-steady-state target cleavage rate” value did it give?
**A.** The value was 0.00265 ± 0.0026.

**Q.** How did the “pre-steady-state target cleavage rate” value turn out when GGAGACCAUACUAUACAAGCAACUACCUCA was run?
**A.** Its value is 0.00864 ± 0.003.

**Q.** GGAGACCUAUGUAUACAAGCUACUAGCUCA was tested. Which “pre-steady-state target cleavage rate” value did it give?
**A.** The value was 0.0122 ± 0.0045.

**Q.** For GGAGACCUAUGAUUACAUCCAACUACCUCA, which “pre-steady-state target cleavage rate” value is on record?
**A.** Its value is 0.00328 ± 0.003.

**Q.** GGAGACCUAUGAUUACAACCUACUUACCUCA was tested. Which “pre-steady-state target cleavage rate” value did it give?
**A.** The value was 0.0057 ± 0.0019.

**Q.** With GGAGACGAUACUAUUGUACCUACUACCUCA as the sequence, how does the “pre-steady-state target cleavage rate” value read?
**A.** The value was 0.119 ± 0.0095.

**Q.** GGAGACCUAUGAAUACAACCUACGUACCUCA was tested. Which “pre-steady-state target cleavage rate” value did it give?
**A.** The value was 0.00396 ± 0.0023.

**Q.** For GGAGACCAUACUUUACAACCUUCUACCUCA, which “pre-steady-state target cleavage rate” value is on record?
**A.** Its value is 0.0105 ± 0.0033.

**Q.** GGAGACCAUACUUUACAACGUACUACCUCA was tested. Which “pre-steady-state target cleavage rate” value did it give?
**A.** Its value is 0.0198 ± 0.0034.

**Q.** Which “pre-steady-state target cleavage rate” value does the source give for GGAGAGGAUACUAUACAACCUACUACCCUCA here?
**A.** Its value is 0.11 ± 0.017.

**Q.** GGAGACCUAACUAUACAAGCAACUACCUCA was tested. Which “pre-steady-state target cleavage rate” value did it give?
**A.** The value was 0.00654 ± 0.0041.

**Q.** Which “pre-steady-state target cleavage rate” value does the source give for GGAGACCUAUGAUAUGUACCUACUGACCUCA here?
**A.** The value was < 0.0001.
